Data: the supplement of paper PMC3334620
The full ranking holds about 33,000 sequences; the median of “E-score (-0.5 to 0.5)” is about -0.016, and the highest 2% start at about 0.31. The sample holds the highest values, similar sequences and a random draw of the others, so the mix is not that of the screen.

What follows are sequences tested against Cst6 (UniProt P40535) (assay: PBM E-score (8-mer binding enrichment) (E-score (-0.5 to 0.5)); higher = stronger / more preferred TF binding). Conditions: protein concentration: 200 nM; construct: GST-DNA-binding domain.
Procedure, shortened: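 Bound GST-tagged yeast transcription factors, applied at about 100-200 nM to double-stranded universal all-10-mer Agilent arrays, were detected with fluorescent anti-GST. Scans were normalised with masliner. A modified Wilcoxon-Mann-Whitney statistic, the E-score, was assigned to each ungapped eight-base word pooled with its reverse complement by the Universal PBM Analysis Suite.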

Sequence of UniProt P40535 (P40535 whole entry, the tested form may be a part): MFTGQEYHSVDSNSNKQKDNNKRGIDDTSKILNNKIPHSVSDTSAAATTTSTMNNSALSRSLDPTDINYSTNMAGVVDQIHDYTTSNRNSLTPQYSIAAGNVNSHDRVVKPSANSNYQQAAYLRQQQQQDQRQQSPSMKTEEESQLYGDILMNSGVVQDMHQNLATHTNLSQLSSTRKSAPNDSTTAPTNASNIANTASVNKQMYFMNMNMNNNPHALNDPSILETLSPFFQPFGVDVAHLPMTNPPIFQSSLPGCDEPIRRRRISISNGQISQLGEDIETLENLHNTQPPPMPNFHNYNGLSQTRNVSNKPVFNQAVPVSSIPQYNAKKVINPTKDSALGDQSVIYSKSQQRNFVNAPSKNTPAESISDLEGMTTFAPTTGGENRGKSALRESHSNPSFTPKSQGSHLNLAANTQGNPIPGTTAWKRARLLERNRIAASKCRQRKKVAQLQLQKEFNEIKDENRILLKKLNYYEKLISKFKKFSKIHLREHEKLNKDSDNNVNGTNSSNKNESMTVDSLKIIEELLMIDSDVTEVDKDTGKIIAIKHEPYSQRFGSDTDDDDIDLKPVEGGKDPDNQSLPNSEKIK

Sequence | PBM E-score
ACGGTCTA | -0.0035
AGTCACCC | 0.117
CCTTACCC | -0.0626
ACGTAACA | 0.386
CATCACCC | 0.308
GCGGTGAA | 0.0906
ATCCCTCG | -0.263
CATTGTCC | -0.0804
CTTCCAAC | -0.0988
ATAATAAA | 0.325
TCCATAAA | 0.123
GTAATGAC | 0.377
CACGTCTC | -0.097
CATGATGA | 0.342
CATATTAC | 0.261
CAAGAGGC | 0.0779
CACAATCA | 0.17
ACGTACCG | 0.0475
TCTCATCA | 0.181
CAAACGCG | 0.0743
AATGTAAA | 0.258
ATGACACC | 0.228
GGAAAACC | -0.0924
GCATTCGA | -0.00988
GTGCATCA | 0.0738

Sequence | PBM E-score
CCTTGACC | -0.19
CGTCAAGC | 0.0721
GAGGTGAA | -0.0049
ATTTTATG | 0.248
CTACCCCA | -0.16
AAACAAAT | 0.192
CGCCTCAG | 0.00359
AACTAATA | 0.336
AATCGGGT | 0.191
AATAATAT | 0.305
CGTAATAG | 0.318
CGTGGTGC | -0.177
AACAAATT | 0.32
AATCACCC | -0.00614
GTAACGTA | 0.302
TATAAGAA | 0.125
TATTTAAA | 0.308
TTACGGAA | 0.178
TGCATCAA | 0.154
TATATTAA | 0.336
CATGCGTA | 0.15
GGTTGCAC | -0.136
GTCACTGA | 0.281
CGTCATAC | 0.481
AAGTGAAG | -0.0822

Sequence | PBM E-score
ATAGCTAT | -0.0877
GCTAACCC | -0.223
ATAAGAAC | 0.248
AATGATCC | 0.026
AGACGTCT | -0.207
GAAATGAC | 0.32
GACGTATA | 0.322
CTGTCATC | 0.186
AAGCTATG | -0.0495
ATACAGAC | 0.128
ACAGGGCG | 0.0932
TAACGTAA | 0.452
AAACGGCC | 0.084
CCGATGAA | 0.0447
CTGCATCC | -0.101
TCCCGTCA | 0.0641
GCGATGAC | 0.413
CAGGGTGG | -0.23
AAGAACAG | 0.0582
AGACATCA | 0.0931
AAATTAGC | 0.153
AGAGGATC | -0.18
CATGCGAA | 0.111
AGCTGACT | -0.0426
ACACTCCC | -0.177

Sequence | PBM E-score
GCACACTA | -0.138
GAGCCGCA | 0.28
GAGTCACC | 0.0602
CGGTGACC | 0.115
GCCAACGC | -0.0319
CCTATGAC | 0.221
AAAGGGAG | -0.152
GTAATTAA | 0.188
ACGATGCA | -0.00326
AGTGAACC | -0.0808
GACCTTAA | -0.0362
AAGCCGAC | -0.231
AGCTATCG | -0.106
AACGAAAT | 0.156
TATGACAA | 0.25
ACAGGCGG | -0.104
ATTGGCAG | -0.165
TCATGAGA | 0.214
ATCGGCTA | -0.138
ACAAGTTG | -0.0486
ACTTGCGC | -0.0133
GTAGTGAA | 0.0467
ACGTGCAG | 0.0472
CCATATAA | 0.105
ATACGTAC | 0.198

Sequence | PBM E-score
ATGCGGCA | 0.312
CTATATTC | 0.0369
ATGCATTA | 0.255
AGAGTCAT | -0.0245
CAGGCCAA | -0.178
ATTCTCGC | -0.17
CAAAAAAC | 0.201
CATTAGCG | -0.0563
AGCGTCAG | 0.177
AGACGGCG | 0.305
TCTTCACA | 0.113
GGTGATTA | 0.206
ATGACAGG | 0.0675
ATCAAGGA | -0.0436
AATTACGG | 0.183
AATTATGT | 0.304
TATAAATA | 0.294
ATAAGCTC | -0.0286
CAGCCCAG | -0.383
ACGTAACT | 0.413
ATCGCAGG | -0.199
ATTACAAC | 0.226
GACGAGAA | 0.242
AGATGTCA | 0.298
CCTGACGA | 0.182

Sequence | PBM E-score
CGCACGGC | 0.375
ATACGGCA | 0.394
GCATCACC | 0.231
TGGTCACA | 0.0201
GCTAACAC | -0.00396
CGGGCGTC | -0.0942
CATACTCC | 0.0426
GAAAAAAA | 0.258
ACGGCGCC | 0.364
CCACGTCA | 0.472
ATGAGACG | -0.0685
AGTACGTC | 0.205
AGGAACTC | -0.0807
CACTGACA | 0.08
GAGTCCGA | -0.0585
GATGGCCC | -0.106
CCGGCACC | -0.146
CGTACGGA | 0.168
CTAATCAA | 0.205
ATGCCACG | 0.00475
CGGACATA | 0.0467
GTAATAGA | 0.0316
GAGATTAC | 0.312
TATCACCA | 0.123
CCCGCTCA | -0.0513

Sequence | PBM E-score
AATTACCG | 0.196
GATGACCC | -0.0821
ACGGCTTC | 0.0724
ACGTAAGT | 0.422
CATGACAC | 0.328
CACGTAAA | 0.181
TATTTTAA | 0.259
AACGTTGC | -0.0467
ACCCATGG | -0.144
AGCAAGCA | -0.252
ACCACCGA | -0.145
CAGTGACC | -0.0895
AAGGTAGC | -0.198
GTTGGGAA | -0.0904
AGGTTCCA | -0.124
TAAAGTCA | 0.0375
TAACCCTA | -0.197
ACGCGCGC | 0.175
GCGTAAGC | 0.0902
GTTTATTA | 0.164
CGTCATCC | 0.473
AAGCCGTA | 0.173
TCGTTACA | 0.0818
AAGTAAAA | 0.148
CGGCCTCA | -0.0129

Sequence | PBM E-score
ATAAGAAA | 0.327
CTGTCACA | 0.0581
AATCATGC | 0.0631
CACGGCAC | 0.356
CGTACGTA | 0.306
AATGACGG | 0.35
CACCGTCG | -0.174
CCATTGCC | 0.0353
AGTGACAT | 0.459
GGCATACA | -0.102
TTAAAAAA | 0.306
ACATATTG | 0.137
CATGACGG | 0.38
AGTTTGAC | 0.0432
CAGACCCC | -0.316
GACGTGAC | 0.394
ACGTAAGC | 0.381
CTGCGCTC | -0.292
ATGTCACA | 0.375
ACCGCCGT | 0.209
AACCACCA | 0.00505
ATGGAGCA | 0.0798
AATAATTC | 0.205
ATACATAT | 0.337
AGTCATGA | 0.124

Sequence | PBM E-score
ACTCCGCG | -0.0486
AACAGAAA | 0.213
CATACGCC | 0.156
ATTTCGAG | 0.0911
CGTAAAGA | 0.167
CTGAGGTA | 0.0121
CGTAATCC | 0.3
AATGTAAT | 0.347
GACTATCA | -0.104
AGTGACAA | 0.169
GCATTAAA | 0.163
CTCCTAGA | -0.09
ACGTTATA | 0.31
GCAACCCA | -0.0438
CCGGTGAC | 0.335
TATCATCA | 0.341
CTATTTAA | -0.0505
CGAATGAA | 0.0688
CAAACGTC | 0.137
TGAGGTAA | 0.414
GCCGTGCC | 0.308
GGACATAA | 0.0407
GTTGTTCA | 0.0498
ACATCCAA | 0.131
CATACATG | 0.0541

Sequence | PBM E-score
ATGTCACG | 0.396
GACTTGAA | -0.171
ATGGCCCA | -0.0308
GGTAATGA | 0.213
CACCGTCC | -0.173
GGTCACTA | 0.0296
AAAAGTGT | 0.0733
GAGTTTCC | -0.137
ACATCACA | 0.328
GGGGCTTA | -0.346
AGATTACC | 0.144
AATCATGT | 0.139
CGAAAGCA | -0.0132
ACTCGCCA | -0.037
GTACGCAA | 0.0898
GTTGATGA | 0.309
AGTGGCGC | 0.00481
AGTACGTA | 0.267
ATCGTCAT | 0.448
TCATTGCA | 0.321
CGTCAATC | 0.337
ACTCATCA | 0.00088
ACGTAATG | 0.476
ATTACGGC | 0.266
CTCCCACC | -0.335

Sequence | PBM E-score
CTTAATAA | 0.155
CACCGTTC | -0.0919
ACCTAGGG | -0.159
GTCACTCA | 0.315
AAAACGCG | 0.205
CAGCTCTC | -0.172
ACTCACCA | 0.043
AATTTTGC | 0.144
CATGAGAG | 0.0742
ACACTTAA | 0.105
ACGATGTC | 0.0231
GTGTAAGA | 0.0158
AAGTGAAA | 0.193
AAAACATG | 0.114
CACGGCGA | 0.21
ACGACGTG | 0.061
ATGTCAAG | 0.235
GCTCCGAA | -0.0443
CCGACGTA | 0.0226
GACATCAC | 0.431
CGCGTCAA | 0.211
GATGATGA | 0.319
CGATGACA | 0.383
ATCATTGA | 0.306
CGCCCGCC | -0.129

Sequence | PBM E-score
CGGTCTTC | -0.0638
CTACCTAG | -0.231
CGGTCCTC | -0.133
CGCCGAGC | 0.0842
GATCACTA | 0.0963
CCGCTTGA | 0.0541
AGACGAAA | 0.134
TGACGCAA | 0.489
CGACGGAA | -0.188
CCAGGCGA | -0.317
CAAGGATC | -0.012
CGAGCCTA | 0.011
GTGGTGAA | -0.0462
CTTGAAAA | 0.216
ATCATACG | 0.308
ATAAGTAA | 0.164
AACGTCTC | -0.0757
CTATGACC | 0.193
ACGGTGAG | -0.0622
CATCATGA | 0.363
ATTGATGC | 0.262
AAGATGAC | 0.345
AGACGTAC | -0.0375
TAGTACAA | -0.00017
CTACGTGA | 0.0384

Sequence | PBM E-score
CCGTACCG | -0.0599
ATTACGAA | 0.305
CAACGTCG | 0.0638
CTCCGATA | -0.203
GGGTACCC | -0.239
CATCACCA | 0.372
ACGGTAAA | 0.129
AGTCACAC | 0.00702
AATAATTA | 0.325
AAGCAAAC | 0.0375
ATATGACC | 0.108
AGTGATGA | 0.284
CGACGGCG | 0.257
ATACGGCG | 0.36
GACGTAAA | 0.374
GAGTTACC | -0.0903
